{"source": "PubChem BioAssay AID1671202", "about": "(University of Kansas High Throughput Screening Laboratory, 2021)", "note": "“And” between values parts separate entries of the source, which are not always exact repeats. Equal values may be shown once. Among all 190,000 compounds or so, about 6,900 (3.6%) were called active. Rule as the data show it: active = inhibition above about 50%; inactive = the rest. Many of the other results were omitted from the sample, so actives are more common in it than they were."}
{"molecular_target": "Huntingtin (Homo sapiens) (UniProt P42858)", "sequence (P42858 whole entry, looked up, stated change not applied)": "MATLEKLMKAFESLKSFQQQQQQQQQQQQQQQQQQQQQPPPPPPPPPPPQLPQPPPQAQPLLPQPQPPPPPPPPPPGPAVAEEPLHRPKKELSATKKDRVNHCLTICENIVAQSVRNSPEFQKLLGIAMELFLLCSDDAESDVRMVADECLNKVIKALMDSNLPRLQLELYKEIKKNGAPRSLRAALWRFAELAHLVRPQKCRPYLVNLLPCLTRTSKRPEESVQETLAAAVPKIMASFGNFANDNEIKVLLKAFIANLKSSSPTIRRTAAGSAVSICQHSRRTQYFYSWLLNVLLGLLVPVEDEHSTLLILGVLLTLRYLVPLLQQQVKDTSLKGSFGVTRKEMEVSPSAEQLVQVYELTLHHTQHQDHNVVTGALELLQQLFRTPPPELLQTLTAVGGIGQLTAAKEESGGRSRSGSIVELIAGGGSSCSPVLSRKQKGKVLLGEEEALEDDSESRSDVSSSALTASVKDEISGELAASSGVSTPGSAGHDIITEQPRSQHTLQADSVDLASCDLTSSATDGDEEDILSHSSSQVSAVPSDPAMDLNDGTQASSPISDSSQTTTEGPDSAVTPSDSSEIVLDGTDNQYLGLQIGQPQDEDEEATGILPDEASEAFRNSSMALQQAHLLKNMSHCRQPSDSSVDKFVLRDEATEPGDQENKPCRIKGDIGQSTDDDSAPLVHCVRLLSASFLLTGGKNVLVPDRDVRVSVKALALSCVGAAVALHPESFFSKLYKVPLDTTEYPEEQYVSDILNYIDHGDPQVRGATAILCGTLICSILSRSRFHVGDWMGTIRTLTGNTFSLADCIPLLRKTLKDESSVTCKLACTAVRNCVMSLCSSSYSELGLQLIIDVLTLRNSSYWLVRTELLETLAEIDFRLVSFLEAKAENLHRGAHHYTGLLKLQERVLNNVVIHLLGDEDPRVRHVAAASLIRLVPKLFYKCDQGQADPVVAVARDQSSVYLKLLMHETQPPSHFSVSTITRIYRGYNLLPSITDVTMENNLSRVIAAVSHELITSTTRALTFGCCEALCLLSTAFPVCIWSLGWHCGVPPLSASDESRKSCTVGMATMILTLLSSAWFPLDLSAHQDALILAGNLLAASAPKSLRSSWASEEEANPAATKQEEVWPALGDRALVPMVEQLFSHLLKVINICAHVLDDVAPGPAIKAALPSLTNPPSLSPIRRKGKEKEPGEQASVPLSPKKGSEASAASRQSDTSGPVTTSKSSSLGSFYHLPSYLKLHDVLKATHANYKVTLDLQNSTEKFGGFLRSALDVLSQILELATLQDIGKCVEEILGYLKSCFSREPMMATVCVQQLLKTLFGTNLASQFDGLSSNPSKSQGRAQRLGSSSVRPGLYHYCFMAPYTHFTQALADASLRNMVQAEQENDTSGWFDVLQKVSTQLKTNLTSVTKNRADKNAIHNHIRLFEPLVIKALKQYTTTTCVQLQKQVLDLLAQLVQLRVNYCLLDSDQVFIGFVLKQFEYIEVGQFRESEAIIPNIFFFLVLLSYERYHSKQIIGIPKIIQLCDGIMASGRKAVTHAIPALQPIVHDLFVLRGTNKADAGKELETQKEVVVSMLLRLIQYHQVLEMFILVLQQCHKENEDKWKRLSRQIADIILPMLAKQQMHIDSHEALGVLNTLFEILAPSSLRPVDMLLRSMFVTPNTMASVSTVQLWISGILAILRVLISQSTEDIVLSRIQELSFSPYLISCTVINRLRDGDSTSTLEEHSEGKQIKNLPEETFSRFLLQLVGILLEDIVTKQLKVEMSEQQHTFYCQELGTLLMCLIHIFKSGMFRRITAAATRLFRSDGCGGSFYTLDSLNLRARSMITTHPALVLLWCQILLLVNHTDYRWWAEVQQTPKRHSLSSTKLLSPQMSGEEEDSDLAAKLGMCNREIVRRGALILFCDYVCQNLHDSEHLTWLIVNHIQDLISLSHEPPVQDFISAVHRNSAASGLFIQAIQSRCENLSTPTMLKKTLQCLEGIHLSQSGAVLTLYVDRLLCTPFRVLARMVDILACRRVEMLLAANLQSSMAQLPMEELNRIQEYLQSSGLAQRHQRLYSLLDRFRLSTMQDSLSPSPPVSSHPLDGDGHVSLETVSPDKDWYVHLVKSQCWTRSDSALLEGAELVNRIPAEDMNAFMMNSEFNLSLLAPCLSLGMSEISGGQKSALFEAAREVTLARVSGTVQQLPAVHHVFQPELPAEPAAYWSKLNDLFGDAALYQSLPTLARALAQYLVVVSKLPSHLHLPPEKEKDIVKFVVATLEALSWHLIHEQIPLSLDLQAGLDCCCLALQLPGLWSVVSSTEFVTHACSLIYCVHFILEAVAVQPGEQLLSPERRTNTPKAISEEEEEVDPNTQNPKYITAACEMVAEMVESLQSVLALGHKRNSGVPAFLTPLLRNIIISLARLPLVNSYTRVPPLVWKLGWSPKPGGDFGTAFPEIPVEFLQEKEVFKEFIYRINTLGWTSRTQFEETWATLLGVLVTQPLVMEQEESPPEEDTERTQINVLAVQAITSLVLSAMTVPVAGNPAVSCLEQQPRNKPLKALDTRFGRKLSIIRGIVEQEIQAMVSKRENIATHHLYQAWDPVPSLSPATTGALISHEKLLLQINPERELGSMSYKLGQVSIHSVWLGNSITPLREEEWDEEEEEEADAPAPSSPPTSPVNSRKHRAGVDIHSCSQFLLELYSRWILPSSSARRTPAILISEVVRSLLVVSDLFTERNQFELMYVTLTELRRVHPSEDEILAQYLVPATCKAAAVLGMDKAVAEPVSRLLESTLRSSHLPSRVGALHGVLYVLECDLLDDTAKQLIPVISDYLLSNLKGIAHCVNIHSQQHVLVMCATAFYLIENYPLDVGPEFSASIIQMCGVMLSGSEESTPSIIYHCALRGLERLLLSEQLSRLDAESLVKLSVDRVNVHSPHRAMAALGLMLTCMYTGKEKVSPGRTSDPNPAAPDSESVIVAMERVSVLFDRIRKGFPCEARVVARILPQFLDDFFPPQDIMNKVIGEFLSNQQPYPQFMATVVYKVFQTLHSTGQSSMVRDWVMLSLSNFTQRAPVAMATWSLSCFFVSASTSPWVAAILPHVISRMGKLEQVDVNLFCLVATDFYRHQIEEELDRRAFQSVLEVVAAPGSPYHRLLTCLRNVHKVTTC", "experiment": "mutant huntingtin-calmodulin interaction inhibitors – biochemical, AlphaScreen, primary screen (AID 1671202);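 also: 0% = both proteins with DMSO and 100% = one protein alone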", "details": "AlphaScreen His-mHTT/GST-CaM binding, luminescence; at 15 µM, hits give high values"}
{"molecule": "Cc1cccc2nnc(N3CCC(C(=O)Nc4ccc(Cl)cc4)CC3)n12", "inhibition": "3.32% (inactive)"}
{"molecule": "Cc1ccc(NC(=O)O[C@H]2CCC23CCCCC3)cc1", "inhibition": "-86.9% (inactive)"}
{"molecule": "COc1ccc(C=C2Oc3c(ccc(O)c3CN3CCN(C)CC3)C2=O)cc1OC", "inhibition": "6.2% (inactive)"}
{"molecule": "COc1ccc(-n2nc3cc(C)c(NC(=O)c4ccccc4F)cc3n2)cc1", "inhibition": "-3.4% (inactive)"}
{"molecule": "O=C(CSCc1ccccc1Cl)NC1CCCCC1", "inhibition": "-5.4% (inactive)"}
{"molecule": "COc1ccc(CN2CCc3nc(N4CCN(c5ncccn5)CC4)ncc3C2)cc1OC", "inhibition": "55.5% (active)"}
{"molecule": "CCNc1nc(NCC)n2c(SCC(=O)c3ccc(C(C)(C)C)cc3)nnc2n1", "inhibition": "-3% (inactive)"}
{"molecule": "CCCN1C(=O)COc2ccc(-c3noc(-c4ccccc4C(F)(F)F)n3)cc21", "inhibition": "-2.1% (inactive)"}
{"molecule": "CCCCN=C(C(=O)Nc1ccc(Cl)c(C(F)(F)F)c1)c1ccccc1NC(C)=O", "inhibition": "0% (inactive)"}
{"molecule": "CCCc1cc2c(=O)c(-c3ccc4c(c3)OCO4)c(CC)oc2cc1OC(=O)CC", "inhibition": "-12.9% (inactive)"}
{"molecule": "Cc1ccc(S(=O)(=O)CCC(=O)Nc2c(F)cccc2F)cc1", "inhibition": "0% (inactive)"}
{"molecule": "COc1cc(C(=O)N2CCC(CC(=O)NC3CCCC3)CC2)cc(OC)c1OC", "inhibition": "-1.18% (inactive)"}
{"molecule": "O=C(Cc1cccnc1)N1CCCC(c2nc(-c3ccccc3)n[nH]2)C1", "note": "(stereo not given)", "inhibition": "-0.1% (inactive)"}
{"molecule": "COc1ccc2oc(=O)c(-c3nnc(Nc4ccc(C)cc4)s3)cc2c1", "inhibition": "3% (inactive)"}
{"molecule": "COc1ccc(CCNC(=O)N2CC(c3nc(-c4ccccn4)no3)C2)cc1", "inhibition": "-18.5% (inactive)"}
{"molecule": "C=CCc1ccc(OCC(=O)NCCC2=CCCCC2)c(OC)c1", "inhibition": "-16% (inactive)"}
{"molecule": "O=C(CSc1nc(CC(=O)NCc2cccs2)cc(=O)[nH]1)NCc1ccco1", "inhibition": "100% (active)"}
{"molecule": "Cc1ccc(C(=O)NC2CCN(c3ccccc3C(=O)N(C)C(C)C)CC2)cc1", "inhibition": "6.6% (inactive)"}
{"molecule": "COc1ccc(CC(=O)Nc2c3c(nc4c2CCC4)CCCC3)cc1OC", "inhibition": "2% (inactive)"}
{"molecule": "Cc1ccc(NC2CC(=O)N(c3cccc(Cl)c3)C2=O)cc1", "note": "(stereo not given)", "inhibition": "-2% (inactive)"}
{"molecule": "Clc1ccccc1CN1CCc2nc(Nc3ccc4c(c3)OCO4)ncc2C1", "inhibition": "87.4% (active)"}
{"molecule": "O=C(NCc1cccnc1)c1cc(-c2ccccn2)nc2ccccc12", "inhibition": "34% (inactive)"}
{"molecule": "CCOc1ccc(/C=C2/N=C(c3ccc(Cl)cc3)OC2=O)cc1OCC", "inhibition": "-5% (inactive)"}
{"molecule": "O=C(CCc1ccccc1)NCc1cccnc1-c1ccccc1", "inhibition": "-6.5% (inactive)"}
{"molecule": "CCOc1ccc(C2Nc3ccc4ncccc4c3C3=C2C(=O)CC(C)(C)C3)cc1", "note": "(stereo not given)", "inhibition": "3% (inactive)"}
{"molecule": "CCOc1ccccc1NC(=O)N1CC2CN(S(=O)(=O)c3ccc(C)cc3)CC(C1)O2", "inhibition": "-6.22% (inactive)"}
{"molecule": "COC(=O)C(C)Oc1ccc2c(c1)OC(=Cc1ccccc1C)C2=O", "note": "(stereo not given)", "inhibition": "0.9% (inactive)"}
{"molecule": "CCOc1ccccc1NC(=O)N1CCC2(CC1)c1cccn1-c1ccc(C)cc1N2CC", "inhibition": "50.5% (active)"}
{"molecule": "Cc1ccc(NC(=O)c2cnn3c2NC(c2ccco2)CC3C(F)(F)F)cc1C", "note": "(stereo not given)", "inhibition": "-4% (inactive)"}
{"molecule": "Cc1[nH]c(=O)[nH]c(=O)c1S(=O)(=O)NC1=NCCS1", "inhibition": "3% (inactive)"}
{"molecule": "Cc1ccc2c(c1)C(c1ccc(F)cc1)N(C(=O)c1c(F)cccc1Cl)CC(=O)N2", "note": "(stereo not given)", "inhibition": "22% (inactive)"}
{"molecule": "COc1ccc(S(=O)(=O)NCCc2ccccc2)c(C)c1C", "inhibition": "-7.6% (inactive)"}
{"molecule": "CCCNc1cc(N2CCCC(CCC(=O)N3CCN(CCC)CC3)C2)ncn1", "note": "(stereo not given)", "inhibition": "5.87% (inactive)"}
{"molecule": "CCC1CO/C(=C(\\C(=C(Cl)Cl)N2CCOCC2)[N+](=O)[O-])N1", "note": "(stereo not given)", "inhibition": "-5% (inactive)"}
{"molecule": "O=C(C1CCCC1)N1CCN(Cc2noc(-c3cccc4ccccc34)n2)CC1", "inhibition": "19.3% (inactive)"}
{"molecule": "COc1cc(Cl)c(NC(=O)C2CCCN(C(=O)c3cc(C)cc(C)c3)C2)c(OC)c1", "note": "(stereo not given)", "inhibition": "1.7% (inactive)"}
{"molecule": "O=[N+]([O-])c1ccc(C=Nc2ccc(N=Cc3ccc([N+](=O)[O-])cc3)cc2)cc1", "inhibition": "4% (inactive)"}
{"molecule": "O=C(c1ccc2c(c1)OCO2)N1CCOCC1", "inhibition": "1% (inactive)"}
{"molecule": "CCCc1cc(C2CCCN2Cc2cc(OC)c(OC)cc2OC)no1", "note": "(stereo not given)", "inhibition": "37.6% (inactive)"}
{"molecule": "Cc1nn(-c2ccccc2)c(C)c1N1CCN(C(=O)c2cc(-c3ccccc3)n[nH]2)CC1", "inhibition": "98.9% (active)"}
{"molecule": "O=C(Nc1ccccc1-c1nc2ccccc2[nH]1)c1ccccc1Br", "inhibition": "51% (active)"}
{"molecule": "COc1cccc(N/C=C(\\C#N)c2nc(-c3ccc(Cl)cc3)cs2)c1", "inhibition": "-2% (inactive)"}
{"molecule": "Cc1ccccc1Cc1c(C)nc2c(C(=O)NC3CCCCC3)cnn2c1C", "inhibition": "3% (inactive)"}
{"molecule": "Cc1ccc(C(=O)Nc2cnc(N3CCCCC3)nc2)c(C)c1", "inhibition": "9.7% (inactive)"}
{"molecule": "COc1ccc(OC)c2[nH]c(=O)c(CCNC(=O)c3ccc(C)c(C)c3)cc12", "inhibition": "28% (inactive)"}
{"molecule": "COCCNC(=O)c1cn2cc(C)ccc2n1", "inhibition": "-7.5% (inactive)"}
{"molecule": "O=C(NC1CCCC1)C1CCNCC1", "inhibition": "-0.4% (inactive)"}
{"molecule": "N#Cc1ccc(C2Oc3ccccc3C3CC(c4ccccc4)=NN32)cc1", "note": "(stereo not given)", "inhibition": "14% (inactive) and 1.44% (inactive)"}
{"molecule": "COc1cc2c(cc1OC)C(COc1ccc(F)cc1)N(C(=O)c1ccccc1F)CC2", "note": "(stereo not given)", "inhibition": "67% (active)"}
{"molecule": "CCc1nn(-c2ccc(F)cc2)c(CC)c1C(=O)N1CCN(C)CC1", "inhibition": "9.8% (inactive)"}
{"molecule": "COC(=O)C1CN(CCc2ccccc2)CCS(=O)(=O)N1Cc1ccc(F)cc1", "note": "(stereo not given)", "inhibition": "50.6% (active)"}
{"molecule": "Cc1cccc(-c2nc(C3CCN(C(=O)Cc4ccccc4Br)CC3)no2)c1", "inhibition": "-7.4% (inactive)"}
{"molecule": "CCc1ccc(NC(=O)CN2C(=O)C(c3ccccc3)=NC23CCCCC3)cc1", "inhibition": "-7.57% (inactive)"}
{"molecule": "O=C(C[C@H]1C(=O)N(c2ccc(F)c(F)c2)C[C@@H]1Cc1ccccc1)Nc1ccccc1", "inhibition": "52.3% (active)"}
{"molecule": "C1=C(N2CCOCC2)/C(=C/c2nc3ccccc3[nH]2)CC1", "inhibition": "67.1% (active)"}
{"molecule": "CCOc1ccc(CNC(=O)C2CCCN(c3ccc(N4CCOCC4)nn3)C2)cc1", "note": "(stereo not given)", "inhibition": "-1.05% (inactive)"}
{"molecule": "O=C(Nc1cccc(NC(=O)c2ccccc2[N+](=O)[O-])c1)c1ccccc1Cl", "inhibition": "5% (inactive)"}
{"molecule": "Cc1cccc(CSC2=NCCN2C(=O)Cc2ccc(F)cc2)c1", "inhibition": "-24% (inactive)"}
{"molecule": "O=C(Nc1nncs1)c1ccc2nc(-c3ccco3)c(-c3ccco3)nc2c1", "inhibition": "99.4% (active)"}
{"molecule": "CC(=O)N1CCc2cc(Br)cc(S(=O)(=O)NCCc3ccccc3)c21", "inhibition": "20% (inactive)"}
{"molecule": "Cc1ccccc1-c1noc(C2CCCN2C(=O)NCc2ccc(F)cc2)n1", "note": "(stereo not given)", "inhibition": "68.5% (active)"}
{"molecule": "COc1cc(C(c2cc3c(cc2O)OCO3)N2CCCC2)cc(OC)c1OC", "note": "(stereo not given)", "inhibition": "81.6% (active)"}
{"molecule": "CC(=O)c1cccc(NC(=O)/C(=C\\c2ccc3c(c2)OCO3)NC(=O)c2ccccc2Cl)c1", "inhibition": "7% (inactive)"}
{"molecule": "Cc1cccc(C2C3=C(CCCC3=O)N=C3c4ccccc4C(=O)C32)c1", "note": "(stereo not given)", "inhibition": "8% (inactive)"}
{"molecule": "Cc1cccc(-c2cc3n(n2)CCCN(C(=O)C(C)Oc2ccccc2)C3)c1", "note": "(stereo not given)", "inhibition": "42.9% (inactive)"}
{"molecule": "CCNC(=O)c1csc(-c2cccc(OC)c2)n1", "inhibition": "-7.8% (inactive)"}
{"molecule": "O=C(CC(c1ccccc1)c1ccccc1)N1CCN(c2ccccc2F)CC1", "inhibition": "-3.5% (inactive)"}
{"molecule": "CCN(CC)S(=O)(=O)c1ccc2oc(C(=O)NCC3CCCO3)c(C)c2c1", "note": "(stereo not given)", "inhibition": "6% (inactive)"}
{"molecule": "COc1cc(OC)c(N2C=C(C#N)S(=O)(=O)c3ccc(F)cc32)cc1Cl", "inhibition": "-0.3% (inactive)"}
{"molecule": "CCOc1ccc(NC(=O)c2ccc(F)c(S(=O)(=O)NC3CCCCCC3)c2)cc1", "inhibition": "11% (inactive)"}
{"molecule": "Cn1c(/C=C/c2ccc(Cl)cc2)nc2ccccc21", "inhibition": "-18.9% (inactive)"}
{"molecule": "O=C(N1CCCC1)C12CC3CC(C1)CC(c1ccccc1)(C3)C2", "inhibition": "2.5% (inactive)"}
{"molecule": "O=C(Nc1ccc([N+](=O)[O-])cc1Br)c1cncc(Br)c1", "inhibition": "-1% (inactive)"}
{"molecule": "C=CCOc1ccc(/C=C2\\SC(=O)N(c3ccccc3)C2=O)cc1OC", "inhibition": "3% (inactive)"}
{"molecule": "O=C(Nc1ccc2c(c1)OCCO2)N1CCCC1c1ccc(Cl)cc1", "note": "(stereo not given)", "inhibition": "10.2% (inactive)"}
{"molecule": "Oc1c(C(Nc2ccccn2)c2cccnc2)ccc2cccnc12", "note": "(stereo not given)", "inhibition": "100% (active)"}
{"molecule": "O=C1OC(c2ccco2)=N/C1=C/c1ccc2c(c1)OCO2", "inhibition": "29% (inactive)"}
{"molecule": "CN1CCN(C(=O)c2cc3c(=O)n(C)ccc3n2C)CC1", "inhibition": "-9.9% (inactive)"}
{"molecule": "COC(=O)c1cccc(NC(=O)N2CCc3c(nc4cc(-c5ccccc5)[nH]n4c3=O)C2)c1", "inhibition": "7.79% (inactive)"}
{"molecule": "Cc1ccc(CNC(=O)c2cccc(N3CCNC(c4ccccc4)C3)n2)cc1", "note": "(stereo not given)", "inhibition": "57.7% (active)"}
{"molecule": "COC(=O)c1ccc(NC(=O)C(c2ccccc2)n2cccc2)cc1", "note": "(stereo not given)", "inhibition": "75.5% (active)"}
{"molecule": "COc1cccc(N2C(=O)C3CCCN3C2c2ccc(F)cc2)c1", "note": "(stereo not given)", "inhibition": "5.08% (inactive)"}
{"molecule": "CCOc1ccccc1C(=O)NCc1nnc2n1CCCC2", "inhibition": "0.6% (inactive)"}
{"molecule": "N#CC1=C(N)Oc2ccc3ncccc3c2C1c1ccccc1F", "note": "(stereo not given)", "inhibition": "49% (inactive)"}
{"molecule": "Cc1ccc(N2CC(C(=O)Nc3cc(C(F)(F)F)ccc3Cl)CC2=O)cc1C", "note": "(stereo not given)", "inhibition": "-1% (inactive)"}
{"molecule": "COc1ccc(-n2nc3c(c2NC(=O)c2ccccc2Cl)CSC3)cc1", "inhibition": "22% (inactive)"}
{"molecule": "O=C(Nc1ccccc1O)c1ncn[nH]1", "inhibition": "8.9% (inactive)"}
{"molecule": "CN(C)c1ccc(CN2CCc3nc(N4CCN(c5ccccc5F)CC4)ncc3C2)cc1", "inhibition": "39.9% (inactive)"}
{"molecule": "CN(C)c1ccc(C(O)(c2ccccc2)c2ccccc2)cc1", "inhibition": "76% (active)"}
{"molecule": "CCOc1cc(C=C2C(=O)OC(C)(c3ccccc3)OC2=O)ccc1O", "note": "(stereo not given)", "inhibition": "7% (inactive)"}
{"molecule": "COC(=O)Nc1nc(CC(=O)NCc2nc3ccccc3[nH]2)cs1", "inhibition": "-0.6% (inactive)"}
{"molecule": "O=C(Cc1nnc(-c2cccc(F)c2)o1)N1CCOCC1", "inhibition": "-5.8% (inactive)"}
{"molecule": "Cc1ccc(OCCOCCN2CCOCC2)c([N+](=O)[O-])c1", "inhibition": "2% (inactive)"}
{"molecule": "COc1cccc(C(=O)N2CCc3c(c(C(=O)NCc4cccc(C)c4)nn3C)C2)c1", "inhibition": "66.6% (active)"}
{"molecule": "COc1ccc(-n2ncc3c(N4CCc5ccccc54)ncnc32)cc1", "inhibition": "11% (inactive)"}
